APEX1 inh: inhibitors of human APE1 endonuclease | P27695 | recombinant APE1, TAMRA/BHQ-2 abasic DNA cleavage fluorescence | Potency, µM (doses to about 65.8 µM), for inactives: at the top dose activity change, negative = inhibition, hits mostly inhibitors | hit rate 0.35% among 350,000 | AID 2517;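 further: plate controls were vehicle for no effect and reference inhibitor for full effect; nearly all actives have a fitted effect of over 55% in size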
Target sequence (P27695 whole entry, looked up): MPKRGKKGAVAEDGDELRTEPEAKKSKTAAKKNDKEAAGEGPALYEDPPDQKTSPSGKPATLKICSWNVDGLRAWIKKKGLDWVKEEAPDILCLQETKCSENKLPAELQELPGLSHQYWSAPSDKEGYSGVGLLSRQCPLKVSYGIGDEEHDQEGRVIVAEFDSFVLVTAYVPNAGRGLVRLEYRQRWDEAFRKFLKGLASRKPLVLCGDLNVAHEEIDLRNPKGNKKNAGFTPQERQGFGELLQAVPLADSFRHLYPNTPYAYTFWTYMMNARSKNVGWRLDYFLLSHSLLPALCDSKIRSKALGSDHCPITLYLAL
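Endonuclease cleavage of a quenched abasic-site DNA duplex (50 nM) by APE1 (0.75 nM) was tracked by TAMRA dequenching. Compounds were preincubated with enzyme 15 min at room temperature; data normalized to buffer-only and DMSO wells plus NSC13755 control.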
TDP1 inh: inhibitors of human tyrosyl-DNA phosphodiesterase TDP1; recombinant TDP1, AlphaScreen DNA substrate cleavage; hit rate 0.28% among 350,000; Q9NUW8; AID 485290; Potency, µM (doses to about 130 µM), without a hit: at the highest dose activity change, negative = inhibition, most hits filed as inhibitors; further: nearly all actives have a fitted effect of over 40% in size
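AlphaScreen read-out: signal falls as enzyme removes the 3' tyrosine-FITC from a 5'-biotinylated DNA oligo (15 nM, 5 min, RT). Enzyme was E. coli-made recombinant Tdp1 at 1 nM, exposed to compound for 15 min beforehand; beads 10 ug/ml, 10 min.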
LMNA splice mod: changes lamin A minigene splicing in HeLa cells | HeLa LMNA splicing GFP/RFP minigene ratio, 48 h | Potency, µM (highest dose often 46.1 µM), for inactives: at the highest dose ratio change, negative = inhibition, usual class: inhibitors | hit rate 0.01% among 200,000; active means well fitted inhibition curve with a large enough effect in the signal ratio, with a control signal flat, not every such curve was filed as active; inconclusive means small, poorly fitted or top-dose-only effect, or effect the other way, or a change in a side signal; the % refers to the signal ratio
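Read-out is the ratio of GFP to DsRed2 object intensity, acquired by 488 nm laser-scanning cytometry on HeLa lamin A-EGFP minigene reporter cells. Compound incubation 48 hrs at 37 °C in Opti-MEM with 2% FBS; DMSO 0.5% final.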
GCN5L2 inh: inhibitors of human GCN5L2 histone acetyltransferase; Potency, µM (titrated, usually from 58.9 µM), for inactives: at the highest dose activity change, negative = inhibition, hits mostly inhibitors; hit rate 0.21% among 390,000; GCN5L2 HAT assay, ThioGlo1 CoA-SH fluorescence
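GCN5L2 (20nM final) in 50mM HEPES, 0.1mM EDTA pH 7.5, 0.01% Tween-20 was preincubated 15 min at room temperature with compound, then given ThioGlo1 (50uM), H3(1-25) peptide (75uM) and acetyl-CoA (70uM); CoA-thiol fluorescence (Ex340/Em540) was read at 0 and 20 min.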
RECQ1 helicase: inhibitors of human RECQ1 DNA helicase; Potency, µM (titrated, usually from 57.3 µM), for the others: at the highest dose activity, negative = inhibition, most hits filed as inhibitors; RECQ1 DNA unwinding, red fluorescence kinetic read; hit rate 0.54% among 240,000; P46063; AID 2549;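 further: plate controls were vehicle for no effect and no enzyme for full effect; nearly all actives have a fitted effect of over 30% in size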
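50 nM RECQ1T1 preincubated 15 min with compound in Tris pH 8.0 buffer with MgCl2, DTT, Tween-20 and 2.5 ug/ml poly(dI-dC); started with 200 nM TAMRA/BHQ-2 forked duplex and 2 mM ATP. Unwinding read as fluorescence (525/598 nm), two reads 2 h apart.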
BLM inh: Bloom syndrome helicase (human) inhibition | P54132 | recombinant BLM DNA unwinding, fluorescence dequenching | Potency, µM (doses to about 56.1 µM), without a hit: at the top dose activity change, negative = inhibition, actives largely listed as inhibitors | hit rate 0.2% among 350,000 | AID 2528;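 further: plate controls were vehicle for no effect and no enzyme for full effect; nearly all actives have a fitted effect of over 35% in size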
An asterisk follows results filed as active; i = inactive; u = inconclusive; x = not tested or not shown; [ ] = another dose, or the depositor's remark. In the library only some 0.9% were active in any assay of this set; here they are far more common. Unless noted, the call rests on the fitted dose curve; in most records, active means well fitted curve in the direction sought with a large enough effect; inconclusive means small, poorly fitted or top-dose-only effect, or another doubt; inactive means no such curve, though single readings can be large; an effect the other way counts as inactive or inconclusive. Unless noted, on the % scale 0 is the no-effect control and ±100 the full control effect; potency means the concentration at half of the fitted maximal effect.

SMILES	APEX1 inh	TDP1 inh	LMNA splice mod	GCN5L2 inh	RECQ1 helicase	BLM inh
O=Nc1c(-c2c(O)[nH]c3cc(Br)ccc23)[nH]c2ccccc12	-10.5%	23.6%[56.1 µM]	u	-10.9%	28.2µM*	-16.0%
S=c1[nH]nc(-c2n[nH]c3c2CCC3)n1/N=C/C=C/c1ccco1	u	x	x	-27.6%	12.6µM*	-7.2%
N#Cc1c(NC(=O)COC(=O)c2ccc(O)cc2O)sc2c1CCC2	11.9µM*	22.4µM*	x	-4.6%	x	x
CNc1cccccc1=S	u	3.55µM*	4.6%	u	u	-2.4%
O=C(CN(Cc1ccccc1)S(=O)(=O)c1ccc(F)cc1)NCCC1=CCCCC1	-7.8%	2.0%	21.3%	0.794µM*	-15.7%	-12.9%
Cc1ccc(NC(=O)/C=C/c2ccco2)cc1F	x	-12.3%	-13.1%[46 µM]	-12.5%	x	-0.9%
CN1/C(=C\C=N\O)C(C)(C)c2ccccc21	2.9%	8.9%	18.9%[46 µM]	5.1%	-4.4%	-2.8%
O=C(N/N=C/c1ccc2c(c1)OCO2)c1ccc(COCC(F)(F)C(F)F)cc1	-10.7%	56.2µM*	x	-8.9%	x	-10.1%
O=C(Nc1cccc([N+](=O)[O-])c1)c1cc2ccccc2cc1O	28.2µM*	2.9%	u	-16.7%	-22.1%	-27.1%
O=C(C1CC1)N1CCc2cc(Br)cc(S(=O)(=O)Nc3ccc(C(F)(F)F)cc3)c21	x	5.9%	x	-11.1%	x	-12.0%
Cc1csc(NC(=O)C2=NN(c3ccccc3)C(=O)CC2)n1	3.4%	0.0%	x	-14.3%	i	-5.2%
COc1cc(/C=N\NC(=O)c2ccc(Cn3nc([N+](=O)[O-])c(Cl)c3C)o2)ccc1O	-6.5%	1.9%	-4.1%	-6.4%	-14.9%	-17.8%
c1ccc2c(c1)SCc1c-2[nH]c2ccccc12	-1.0%	18.7%	x	22.4µM*	-11.5%	-9.2%
Cc1cc[n+](-c2[nH]c(=O)sc2/C=N/N=C(\[O-])c2ccncc2)cc1	7.4%	39.8µM*	x	-5.0%	x	-10.4%
CC(=O)N(c1ccccc1C)C1CCCC1	2.6%	1.9%	u	-3.6%	-0.6%	1.4%
COc1ccccc1NC(=O)CSc1nnc(CCC(=O)Nc2ccccc2F)n1C	-0.8%	x	x	35.5µM*	i	-7.0%
C/C=C(/C)C(=O)O[C@H]1C[C@@]2(C)O[C@H]2[C@@H](OC(C)=O)C2(C)CC[C@@](O)(C(C)C)C12 (some centres not stated)	-4.6%	6.2%	x	5.1%	5.7%	-4.2%
CCCCCCCCCCCCCCCC(=O)OC[C@H](O)[C@H]1OC(=O)C(O)=C1O	8.91µM*	x	x	x	x	x
COc1cccc(/C=N\NC(=O)c2ccc(Cn3cc(Br)c([N+](=O)[O-])n3)o2)c1O	3.9%	0.0%	x	-6.1%	6.3%	31.6µM*
N#Cc1cccc(N=c2ssnc2Cl)c1	0.9%	5.9%	u	6.31µM*	-6.5%	-2.9%
O=S(=O)(c1ccccc1)N1CCN(Cc2ccccc2C(F)(F)F)CC1	-4.1%	x	-13.9%	-6.7%	u	-12.8%
COc1ccc(-c2nc3ccccc3c(=O)n2Cc2ccco2)cc1COc1ccc(NC(C)=O)cc1	x	-3.8%	x	x	x	x
Cc1ccc(NC(=O)CN(C)C(=O)c2cccc(-n3cccc3)c2)cc1	0.947µM*	x	x	u	x	x
Cc1ccc(OCC(=O)Oc2ccc(C)c(C)c2)cc1	-42.2%	50.1µM*	x	-0.5%	x	-5.5%
C=C(CCC12O[C@H](C(=O)O)[C@@](O)(C(=O)O)[C@](C(=O)O)(O1)[C@H](OC(=O)/C=C/[C@@H](C)C[C@@H](C)CC)[C@H]2O)[C@@H](OC(C)=O)[C@H](C)Cc1ccccc1	-6.2%	6.1%	x	5.01µM*	i	22.4µM*
SMILES	APEX1 inh	TDP1 inh	LMNA splice mod	GCN5L2 inh	RECQ1 helicase	BLM inh
COc1cc(Cl)c(C)cc1NC(=O)CSCC#N	4.9%	5.1%[56.1 µM]	-10.6%	3.6%	i	1.3%
CN(C)c1ccc(/C=C2\C(=O)Nc3ccccc32)cc1	19.5%	22.8%[56.1 µM]	28.2µM*	-25.0%	16.1%	-7.6%
COc1ccccc1N1C(=O)[C@@H]2[C@H](C1=O)[C@H](C(=O)c1ccc(OC(C)=O)cc1)N1N=CC=C[C@@H]21	-7.5%	u	x	-5.3%	-0.4%	-4.3%
CC(=O)c1ccccc1NS(=O)(=O)c1cccc2nsnc12	5.32µM*	x	x	-17.0%	x	-14.2%
C=CCC1(O)CCOc2ccccc21 (configuration not stated)	2.5%	6.9%	x	x	-5.2%	1.6%
Cc1ccc2[nH]c(=O)c3cc(C(=O)N4CCN(C(=O)c5ccco5)CC4)sc3c2c1	u	56.2µM*	1.9%	-6.3%	-24.2%	-9.2%
COc1ccc2cc(-c3[nH]ncc3CN3CCCCO3)ccc2c1	4.2%	0.0%	5.6%[46 µM]	-0.1%	-10.7%	-6.1%
O=C(CSc1nc2ccccc2s1)Nc1ccc(N2CCOCC2)c(Cl)c1	-4.3%	4.4%	-8.6%	-11.5%	-13.7%	-6.4%
CC(=O)C(Sc1ccc2nnc(-c3ccc(F)cc3)n2n1)C(C)=O	-5.5%	1.2%	-4.8%	-4.8%	-15.8%	0.7%
CCCCC/C=C\C/C=C\C/C=C\C/C=C\CCCC(=O)C(F)(F)F	1.7%	-1.0%	x	-18.5%	-2.4%	u
O=C(Nc1ccc(OC(F)(F)F)cc1)c1noc2c1CCCC2	x	3.6%	x	3.3%	x	-4.3%
Cn1ccnc1SCc1ccc([N+](=O)[O-])cc1	12.5%	3.9%	-8.0%	0.794µM*	i	2.7%
O=C(c1ccccc1)c1ccc(OCCCN2CCCC2)cc1	3.3%	-11.8%	8.8%	-1.2%	12.3%	-8.8%
CC(=O)Nc1ccc(C2CC(c3ccc(Cl)cc3)=NN2c2ccccc2)cc1 (configuration not stated)	10.3%	x	x	31.6µM*	x	-7.6%
COc1cc(C2Nc3ccccc3C(=O)N2Cc2ccccc2)ccc1OCc1ccc(NC(C)=O)cc1 (configuration not stated)	x	0.5%	x	x	x	x
CCC(C)Sc1ccc(-c2nc3cnccn3c2NC2CCCCC2)cc1 (configuration not stated)	-2.5%	-12.0%	x	28.2µM*	x	x
O=C(CCN1C(=O)/C(=C/c2ccco2)SC1=S)Nc1ccc(C(=O)O)c(O)c1	21.2µM*	x	x	-12.1%	x	-7.8%
CCOc1cc2c(C#N)c(N3CCCCC3)nc(N)c2c(N)n1	-5.6%	3.9%	-8.6%	-4.5%	-0.5%	28.2µM*
